The whole screen tested about 1,300 compounds, of which about 270 (21%) were called active. These entries were drawn from the full list. Measured potencies and affinities stand elsewhere. Unmarked numbers belong to inactive results.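 The calls were made as follows: active = dose-dependent rise or fall in viability, either side of zero, with half-maximal concentration at or below a set limit; inconclusive = flat curve at 30 to 70% viability loss, or poor fit; inactive = flat within 30% either way, or potency beyond limit.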

The text below walks through data of PubChem BioAssay AID540335 (Broad Institute, 2011).

The assay in a line: proliferation inhibition in MITF-low A375 cells – cell-based, cherry-pick samples, set 2, counter-screen for MITF modulator project, dose response (AID 540335).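 Also: A375 human melanoma cells which do not depend on MITF; 0% = median of neutral control wells and 100% = double that signal.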 The settings on record: CellTiter-Glo ATP luminescence, 24 h; series mostly up to 35 µM; activity change, negative = decreased viability: at the top concentration. On the technique in general: A counterscreen serves to expose hits that act by an unwanted route or on another target.
As to `CCn1c(=O)c([N+](=O)[O-])c(Cl)c2ccccc21`, the “activity change, negative = decreased viability” value is 5.11%.

On to `COc1ccc(C(=O)/C=C/C(=O)N(CC(=O)NC2CCCCC2)Cc2cccs2)c(O)c1`, for which the “activity change, negative = decreased viability” value was -2.13%. To `Cc1cnc(NC(=O)c2nn(C)cc2[N+](=O)[O-])s1` belongs 0.417%; to `Cn1cc(C(=O)N/N=C/c2c(O)ccc3ccccc23)ccc1=O`, -38.1%. Consider `O=C(CSCC(=O)Nc1ccccc1)N/N=C/c1c(O)ccc2ccccc12`, for which the “activity change, negative = decreased viability” value was -31.7%. The figure for `CCc1ccccc1NC(=O)CN(C)C(=O)Cn1ncc(Cl)c(Cl)c1=O` is 80.5%. To `CC(=O)N(C)C1=C(N2CCOCC2)C(=O)c2ccccc2C1=O` belongs -38%; to `COC(=O)c1ccc2c(c1O)C(=O)c1ccccc1C2=O`, -37.2%. To `CCN(CC)CCNC(=O)c1ccc(NC(=O)c2cn(-c3ccccc3)nc2-c2cccs2)cc1` belongs -38.3%.

Consider `CCS(=O)(=O)c1ccc(N=Nc2ccc(O)c3ncccc23)c(OC)c1`, for which the “activity change, negative = decreased viability” value is -34%. The figure for `O=[N+]([O-])c1ccc(-n2nnnc2-c2ccccc2)c([N+](=O)[O-])c1` is 2.45%. To `CCN1CCN(c2ccc(S(=O)(=O)N3CCCCC3)cc2NC(=O)/C=C/c2cccc(OC)c2OC)CC1` belongs -14.7%; to `CCN1CCN(c2ccc(S(=O)(=O)N3CCCCC3)cc2NC(=O)/C=C/c2ccc([N+](=O)[O-])cc2)CC1`, -9.5%; to `O=C(N/N=C/c1ccc([N+](=O)[O-])s1)C(O)c1ccccc1` (configuration not stated), -11.8%. On to `CC(/C=N/NC(=O)c1cc(-c2ccncc2)nc2ccccc12)=C\c1ccco1`, for which the “activity change, negative = decreased viability” value was 14.4%. To `CN1CCN(C2=C(NS(=O)(=O)c3ccccc3)C(=O)c3ccccc3C2=O)CC1` belongs -10%. The figure for `O=C1C(Nc2ccccc2)=C(N2CCCCC2)C(=O)c2ccccc21` is -22.7%; for `CCN1c2ccccc2NC2C1C(C(C)=O)C(=O)N2c1ccc(Cl)cc1` (configuration not stated) it is -2.02%; for `COC1=C(Nc2ccc(O)cc2)C(=O)c2ccccc2C1=O` it is -34.3%. The figure for `C=CCNC1=C(Cl)C(=O)c2ccccc2C1=O` is -14.5%; for `CCc1ccc(NC2=CC(=O)C(=O)c3ccccc32)cc1` it is -32.6%. Consider `CCNC1=C(Cl)C(=O)c2ccccc2C1=O`, for which the “activity change, negative = decreased viability” value was -23.1%. The figure for `O=C(NC1=C(Nc2ccc(Cl)cc2)C(=O)c2ccccc2C1=O)c1ccccc1` is -34.3%; for `COC1=C(Nc2ccccc2)C(=O)c2ccccc2C1=O` it is -20.6%. To `COc1ccc(C(=O)/C=C/C(=O)N(CC(=O)NC2CCCCC2)CC2CCCO2)c(O)c1` (configuration not stated) belongs -33.5%. To `CC1=NNC(=O)/C1=C\c1cn(-c2ccccc2)nc1-c1ccc(F)cc1` belongs -11.5%; to `Cc1ccc(-c2c[n+](Cc3ccc(Cl)c(Cl)c3)c3n2CCC3)cc1`, -14.8%; to `COc1cc(/C=C/C(=O)c2ccc3c(c2)OCCO3)cc(Br)c1OCC(=O)N(C)C`, 107%. Take `O=C(/C=C\c1ccccc1)NCC(=O)N/N=C/c1ccc(O)cc1O`: the “activity change, negative = decreased viability” value was -16.7%. To `CC1CCN(CC(CS(=O)(=O)c2ccc([N+](=O)[O-])cc2)N2CCC(C)CC2)CC1` (configuration not stated) belongs 5.07%; to `CCc1ccc(-c2cc(C(=O)Nn3cnnc3)c3ccccc3n2)cc1`, -19.7%. The figure for `Cc1cc(C)cc(NC(=O)c2ccc([N+](=O)[O-])o2)c1` is -28%; for `O=C(CS(=O)c1ccc(C(F)(F)F)cc1[N+](=O)[O-])Oc1ccccc1` (configuration not stated) it is 0.077%; for `Cc1ccccc1-c1nc(CN2CCC(C(=O)NCCCN3CCCC(C)C3)CC2)c(C)o1` (configuration not stated) it is -2.83%. The figure for `Cc1cc(C)c2c(N)c(C(=O)N/N=C/c3ccccc3)sc2n1` is 12.6%; for `Cc1cc(C)c2nc3nc(C)cc(C)c3c(N)c2c1` it is -9.13%. For `Cc1oc(-c2ccc(Cl)cc2)nc1CN1CCC(C(=O)NCCCN2CCCC(C)C2)CC1` (configuration not stated), the “activity change, negative = decreased viability” value was -19.6%. To `FC(F)(F)c1cc(CCN2CCNC[C@@H]2Cc2ccccc2)cc(C(F)(F)F)c1` belongs -94.9%; to `O=C(N/N=C\c1ccc([N+](=O)[O-])s1)c1cncc(Br)c1`, -26.1%. For `C#CCCc1ccccc1/C=[N+](/C)[O-]`, the “activity change, negative = decreased viability” value was 3.43%.

Take `N#C/C(=C(/O)c1ccc([N+](=O)[O-])o1)c1nc2ccccc2[nH]1`: the “activity change, negative = decreased viability” value was -27.3%. To `O=C(CCl)N1c2ccccc2SCC1c1ccccc1` (configuration not stated) belongs -37%. As for `O=C(COc1ccc2c(c1)CCC2)N1CCc2ccccc21`, the “activity change, negative = decreased viability” value is 8.68%.

As for `O=C(Cn1ncc(Cl)c(Cl)c1=O)N1CCOCC1`, the “activity change, negative = decreased viability” value was 38.5%. To `CC(=O)Nc1ccc(S(=O)(=O)NC2=C(N3CCN(C)CC3)C(=O)c3ccccc3C2=O)cc1` belongs -33.5%; to `O=C(Nc1cnc2ccccn2c1=O)c1ccc(F)cc1`, 4.12%; to `CN(C)c1nc(C=C(C#N)C#N)c(Cl)n1-c1ccc(F)cc1`, -10.1%.

`O=[N+]([O-])c1ccc(/C=N/n2cnc3ccccc32)s1`: the “activity change, negative = decreased viability” value was -23.5%. The figure for `CC1CCCC(NC(=O)NC(=O)CCl)C1C` (configuration not stated) is -12.3%; for `Cc1ccc(NC(=O)Cn2ncc(Cl)c(Cl)c2=O)cc1S(=O)(=O)N1CCCCC1` it is -14.3%. To `Cc1cc(Br)ccc1NC(=O)CNC(=O)Cn1ncc(Cl)c(Cl)c1=O` belongs -5.62%; to `Cn1nnnc1Sc1ncnc2scc(-c3ccc(C#N)cc3)c12`, 29.3%. For the molecule `CCN1c2ccccc2NC2N=C(OC)C(c3ccccc3)C21` (configuration not stated), the “activity change, negative = decreased viability” value is -35.9%.

`COCCN(CC(=O)NC1CCCCC1)C(=O)/C=C/C(=O)c1ccc(OC)cc1O`: the “activity change, negative = decreased viability” value was 10.5%.

Consider `Cc1ccc(-c2c[n+](Cc3ccc(Cl)cc3)c3n2CCC3)cc1`, for which the “activity change, negative = decreased viability” value was -3.64%. To `Cc1[nH]c2ccccc2c1C(=O)CCl` belongs -3.71%; to `CC(C)C(CCNC1CCN(C)CC1)c1ccc(Cl)cc1` (configuration not stated), -4.07%; to `CCN1CCN(C2=C(NS(=O)(=O)c3ccc(Br)cc3)C(=O)c3ccccc3C2=O)CC1`, -15.8%.

On to `CC1CCC(C(C)C)C(OC(=O)C[n+]2cc(-c3ccc(Cl)cc3)n3c2CCCCC3)C1` (configuration not stated), for which the “activity change, negative = decreased viability” value was -67.3%. The figure for `O=C(O)c1cccc(NC(=S)N/N=C/c2ccccn2)c1` is -11.9%. For `Cc1ccc(C(=O)c2no[n+]([O-])c2C(=O)c2ccc(C)cc2)cc1`, the “activity change, negative = decreased viability” value is -8.72%. To `COc1ccc(C(=O)/C=C/C(=O)N(CC(=O)NC2CCCCC2)Cc2ccccc2)c(O)c1` belongs -10.6%; to `O=C(Nc1ccc(Cl)c(S(=O)(=O)N2CCOCC2)c1)c1ccc(OCC2CCCO2)cc1` (configuration not stated), -37.8%; to `O=C(Nc1ccccc1N1CCOCC1)c1ccc([N+](=O)[O-])s1`, -14.6%. The figure for `O=C(Nc1nc(-c2ccccn2)cs1)c1ccc(F)c(S(=O)(=O)N2CCOCC2)c1` is -27.2%; for `COc1ccc(/C=C2\SC(=O)N(CCCC(=O)Nc3cc(Cl)ccc3C(=O)O)C2=O)cc1` it is 10.5%. The figure for `Cn1cccc1-c1cc(C(=O)N/N=C/c2cc(Br)ccc2O)[nH]n1` is -30%.
